From PubChem BioAssay
An excerpt weighted towards active compounds, which were near 2.1% of everything screened.
INS-1E GSIS act: GLuc luminescence reporter in INS-1E cells, primary screen for activators of glucose-dependent secretion of insulin; INS-1E GLuc reporter insulin secretion, 2-3 h; activation, % at 16.6 µM; 370,000 compounds, 0.61% hits; AID 743287, 2014;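 active means lowest replicate activation of at least 40%, so every replicate reaches that level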;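 further: 0% = median of neutral control wells and 100% = median of IBMX positive control wells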
MLL AF4-AF9 inh: inhibitors of AF4 peptide binding to AF9, primary screen, biochemical, AlphaScreen, biotin-AF4 peptide, FLAG-AF9, single point | Protein AF-9 (Homo sapiens), P42568 | inhibition, % at 10 µM | 350,000 compounds, 0.47% hits | AID 651704, 2012;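 active means every replicate reaching a set inhibition limit, whatever the replicate mean, cut at about 25% in these data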;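 further: 0% = plate neutral control median and 100% = total signal loss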
Target sequence (P42568 whole entry, looked up): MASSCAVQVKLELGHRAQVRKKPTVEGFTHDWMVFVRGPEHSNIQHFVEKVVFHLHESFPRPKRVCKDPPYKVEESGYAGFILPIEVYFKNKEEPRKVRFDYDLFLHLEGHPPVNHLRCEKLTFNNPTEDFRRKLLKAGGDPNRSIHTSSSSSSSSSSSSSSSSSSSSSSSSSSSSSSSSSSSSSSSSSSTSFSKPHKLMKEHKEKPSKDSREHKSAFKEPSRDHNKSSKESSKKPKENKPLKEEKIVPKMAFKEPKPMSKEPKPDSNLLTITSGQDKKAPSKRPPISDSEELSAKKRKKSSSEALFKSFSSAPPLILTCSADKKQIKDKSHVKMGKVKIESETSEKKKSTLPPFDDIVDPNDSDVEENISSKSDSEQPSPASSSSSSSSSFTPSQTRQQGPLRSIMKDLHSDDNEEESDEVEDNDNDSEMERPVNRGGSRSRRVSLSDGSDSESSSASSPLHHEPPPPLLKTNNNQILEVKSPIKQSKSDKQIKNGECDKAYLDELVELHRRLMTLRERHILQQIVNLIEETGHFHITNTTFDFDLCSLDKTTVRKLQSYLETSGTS
NSD2 inh: NSD2 histone methyltransferase inhibitors, primary screen, biochemical, AlphaScreen, single concentration, set 2. Histone-lysine N-methyltransferase NSD2 (Homo sapiens), O96028. NSD2 peptide methylation, 120 min. inhibition, % at 12.5 µM. 310,000 compounds, 0.54% hits. AID 743445, 2014; in the data active means inhibition above about 50%
HIV Env fusion: inhibitors of HIV-1 Env-driven cell-cell fusion, primary screen, HeLa-JRFL effector, CEM21 target cells, luciferase | inhibition, % at 12.3 µM | 360,000 compounds, 1.1% hits;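 active means mean replicate inhibition score of at least 50 and every replicate individually at or above 50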;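 further: 0% = plate neutral controls and 100% = maraviroc near 300 nM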
PGC1a acetyl inh: inhibitors of PGC1a acetylation signal, primary screen, cell-based, U2OS, AlphaScreen, inhibitor mode. AlphaScreen anti-acetyl-lysine; with virally co-expressed GCN5 acetyltransferase. inhibition, % at 15.6 µM. 350,000 compounds, 0.17% hits. AID 651687, 2012;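 active means every replicate shows inhibition of at least 40%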;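 further: 0% = neutral control wells and 100% = positive control wells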
AlphaScreen art: AlphaScreen signal interference with preloaded methylated product, dose response, artefact control for NSD2 inhibitor project, biochemical, cherry-picked samples; shares compounds with NSD2 inh; AlphaScreen artifact counterscreen, preloaded methylated H4 peptide; AC35, µM (highest dose often 10 µM), for inactives: top-dose activity change, negative = signal loss; 1,500 compounds, 9.4% hits; call rule not given here
An asterisk follows results filed as active; / = not tested or not shown; [ ] = remark or other dose.

SMILES	INS-1E GSIS act	MLL AF4-AF9 inh	NSD2 inh	HIV Env fusion	PGC1a acetyl inh	AlphaScreen art
CC(C)=CCC1=C(OCC(=O)O)C(=O)c2ccccc2C1=O	-11	5	127*	-10	/	-2%
CCc1nc(N)c(C#N)c(-c2cccnc2)c1C	/	/	11	10	6	/
O=C(Nc1nnc(SCc2ccc(F)cc2)s1)c1ccccn1	-34	6	65*	33	11	-7%
CC1(C)Cc2c(c(-c3ccco3)[nH]c(=O)c2C#N)CO1	/	/	58*	/	14	0%
CN(C)CCNc1nc(-c2ccco2)c2c(c1C#N)CC(C)(C)OC2	/	/	127*	-19	7	-1%
Cc1nc2ccc(S(=O)(=O)N3CCCCC3)cc2s1	6	-3	51*	-5	/	-1%
Cc1ccc([C@H]2C[C@]34CNS(=O)(=O)[C@H]3C[C@H]2O4)cc1	-8	-2	/	-16	/	/
CCN(CC)c1ccc(NC(=O)COC(=O)c2ccc3ccccc3n2)cc1	-22	/	107*	-5	5	-10%
COc1cccc(CNC(=O)CCn2c(=O)oc3ccccc32)c1	/	/	-1	-83	2	/
C[C@H](CO)N1C[C@H](C)[C@@H](CN(C)S(=O)(=O)c2ccc(-n3cccn3)cc2)OCc2cnnn2CCCC1=O	-6	-4	/	22	-2	/
O=C(CSc1nc(SCC(=O)NCc2ccccc2)n(-c2ccccc2)n1)NCc1ccccc1	-29	-1	81*	/	-9	-2%
Cc1ccc(S(=O)(=O)N(C)C[C@H]2Oc3cc(C#Cc4ccncc4)ccc3S(=O)(=O)N([C@@H](C)CO)C[C@@H]2C)cc1	-11	1	/	/	37	/
CCOCCCNC1=C(Cl)C(=O)c2ccccc2C1=O	1	/	81*	3	-7	-14%
Cc1cc(C(=O)N/N=C/c2ccc3c(c2)OCO3)c(C)n1-c1ccc(F)cc1	10	0	3	29	/	/
Cn1c(=O)[nH]c(=O)c2c1nc(N/N=C/c1ccncc1)n2Cc1ccc(F)cc1	6	-2	62*	-15	8	-2%
Cc1ccc2cccc(OCc3ccc(Br)cc3)c2n1	0	-24	51*	16	-19	-6%
Cc1cc(=O)n2[nH]c(-c3ccco3)nc2n1	21	/	68*	/	-1	-6%
CC[C@@]12C(=O)N(c3cccc(C)c3)C(=O)N1[C@H](c1ccc(Br)cc1)[C@@H]1C(=O)N(C(C)(C)C)C(=O)[C@@H]12	5	-51	/	54	-12	/
CC1CC(C)CN(C(=O)c2ccc3c(c2NCCO)C(=O)c2ccccc2C3=O)C1 (centres undefined)	/	/	81*	16	-17	8.1µM*
COc1ccc(C2=NS(=O)(=O)N(C)C(C(=O)NCc3ccccn3)=C2)cc1	8	-1	/	2	2	/
C/C=C/c1ccc(C2[C@@H]3CN(C(=O)Nc4ccc(F)cc4)C[C@H]2N3)cc1 (some centres undefined)	-15	1	/	/	1	/
Cc1nc2nc(SCC(=O)NCCCN3CCCCC3)nn2c(C)c1Cc1ccccc1	-6	-1	17	12	-7	/
CCN(C(=S)Nc1ccc(C(C)=O)cc1)C1CCCCC1	-3	-3	53*	16	-4	-3%
CC(CCc1ccccc1)NC(=O)CNC(=O)c1cccs1 (centres undefined)	5	-1	1	2	/	/
CCOc1ccccc1N(CC(=O)NCCc1ccc(OC)c(OC)c1)S(=O)(=O)c1ccccc1	3	0	55*	9	16	0%
SMILES	INS-1E GSIS act	MLL AF4-AF9 inh	NSD2 inh	HIV Env fusion	PGC1a acetyl inh	AlphaScreen art
COc1ccc(C(=O)Nc2c(F)c(F)c(F)c(F)c2F)c(OC)c1	/	/	-5	/	-16	/
COc1ccc(CCNC(=O)COC(=O)COc2ccc(Cl)cc2)cc1OC	30	0	-1	5	/	/
CCOc1cc(N2CCOCC2)c(OCC)cc1NC(C)C(=O)N1CCN(CC)CC1 (centres undefined)	-9	6	90*	4	-4	2%
CCOc1ccc(S(=O)(=O)NCCC(=O)N2CC(C)OC(C)C2)cc1 (centres undefined)	5	-1	-1	-43	10	/
COC(=O)[C@H](CCSC)NC(=O)NCc1ccccn1	/	/	2	-15	-7	/
CC(C)(C)CN1CCNC(=O)C1CC(=O)N1CCC(C(=O)N2CCOCC2)CC1 (centres undefined)	-2	0	79*	-1	/	-4%
COc1ccc(/C=N/Nc2snc(SC)c2C#N)cc1OC	/	/	17	/	-9	/
COc1ccc(C)cc1S(=O)(=O)Nc1ccccc1C	/	/	69*	/	-17	1%
O=C(Nc1cccc(O)c1)c1ccc(Br)cc1	-1	/	67*	/	-2	0%
Cc1cc(/C=N/NC(=O)c2cccc(N(C)C)c2)c(C)n1-c1cc(C(=O)O)cc(C(=O)O)c1	-4	-3	55*	-21	2	-4%
Cc1ccc(S(=O)(=O)NC(C(=O)N2CCN(S(=O)(=O)c3cccc(F)c3)CC2)C(C)C)cc1 (centres undefined)	-14	-4	94*	29	-3	4%
C/C(=C\C(=O)c1ccccc1)Nc1ccc(O)cc1	/	/	78*	-76	-1	-4%
COC(=O)c1ccc(N2CCOCC2)c(F)c1	18	/	2	/	11	/
Cc1cccc(NC(=S)N2CCN(c3ccccc3F)CC2)c1C	-9	4	57*	8	-18	-5%
Cc1ccccc1N(C(=O)c1snc(C(N)=O)c1N)C(C)C(=O)NC1CCCCC1 (centres undefined)	-4	-7	78*	6	/	2%
CCN1/C(=C/c2ccc3cc(C)cc(C)c3[n+]2CC)Sc2cc(C)ccc21	-40	28*	113*	24	/	9.7µM*
O=C1c2cccc(NCCCNCCO)c2C(=O)c2cccc(NCCCNCCO)c21	9	32*	88*	-76	13	4.2µM*
COc1ccc(COc2ncnc3ccc(Br)cc23)cc1F	2	0	122*	-24	-3	-3%
CNCCCOc1cccc(OC(C)C)c1	/	/	92*	/	-10	-3%
CCOC(=O)N1CCN(c2cc(N(C)CCO)c([N+](=O)[O-])c3nonc23)CC1	-4	2	2	-8	/	/
C[C@H](CO)N1C[C@H](C)[C@H](CN(C)S(=O)(=O)c2cn(C)cn2)OCc2cnnn2CCCC1=O	-2	-1	/	/	-13	/
CCCC#Cc1cnc2c(c1)C(=O)N([C@@H](C)CO)C[C@@H](C)[C@H](CN(C)S(=O)(=O)c1ccccc1)O2	-3	1	/	/	2	/
Cc1noc(C)c1CSCC(=O)N1CCN(c2ccc([N+](=O)[O-])cc2)CC1	/	/	1	/	-11	/
CN1CC2(Cc3c1ccc1ccccc31)C(=O)OC(C)(C)OC2=O	/	/	87*	-75	-45	1%
Cc1ccnc(NC(=O)Cc2ccc(-c3ccccc3)cc2)c1	8	-3	2	-208	/	/
